Compounds without any hit were thinned out: in the full panel of roughly 83,000, 20% have a hit.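 Treatment: one concentration, 48 hours, 96-well format. Scoring: percent growth, with anything below 10 considered active.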 A number with no mark means an inactive call. Active and inactive are the calls of the source.
Columns and labels:
Assay in all cases: NCI-60 one-dose screen, 48 h (100 = growth as untreated, 0 = no growth, -100 = all killed)
Conditions in all cases: 10 µM unless noted
SR leukemia = tested on: SR leukemia
RPMI-8226 leukemia = tested on: RPMI-8226 leukemia
OVCAR-8 ovarian = tested on: OVCAR-8 ovarian
OVCAR-5 ovarian = tested on: OVCAR-5 ovarian
OVCAR-4 ovarian = tested on: OVCAR-4 ovarian
SK-OV-3 ovarian = tested on: SK-OV-3 ovarian
OVCAR-3 ovarian = tested on: OVCAR-3 ovarian
HS 578T breast = tested on: HS 578T breast
NCI/ADR-RES ovarian = tested on: NCI/ADR-RES ovarian
T-47D breast = tested on: T-47D breast
BT-549 breast = tested on: BT-549 breast
MDA-MB-435 melanoma = tested on: MDA-MB-435 melanoma
SW-620 colon = tested on: SW-620 colon
MCF7 breast = tested on: MCF7 breast
HCT-116 colon = tested on: HCT-116 colon
HCC-2998 colon = tested on: HCC-2998 colon
KM12 colon = tested on: KM12 colon

Compound	growth (SR leukemia)	growth (RPMI-8226 leukemia)	growth (OVCAR-8 ovarian)	growth (OVCAR-5 ovarian)	growth (OVCAR-4 ovarian) [%]	growth (SK-OV-3 ovarian) [%]	growth (OVCAR-3 ovarian)	growth (HS 578T breast) [%]	growth (NCI/ADR-RES ovarian) [%]	growth (T-47D breast)	growth (BT-549 breast)	growth (MDA-MB-435 melanoma)	growth (SW-620 colon)	growth (MCF7 breast)	growth (HCT-116 colon)	growth (HCC-2998 colon)	growth (KM12 colon)
COc1ccc(Nc2ncccc2/C=C/C(=O)c2cc(OC)c(OC)c(OC)c2)cc1	-22.4% (active)	-25.3% (active)	-33.8% (active)	-15.4% (active)	29	64.6	-88.2% (active)	37.8	14	-4.22% (active)	-35% (active)	-35.8% (active)	-68.3% (active)	-61.3% (active)	-50.2% (active)	-75.9% (active)	-87.5% (active)
N#C/C(=C\c1ccc(-c2cccc(C(F)(F)F)c2)o1)c1ccccc1	86.3%	90.9%	101%	96.9%	79	84.7	95.6%	86.7	101	35.6%	96.6%	99.1%	92.3%	25.7%	80.4%	100%	79.3%
CCOC(=O)c1nn(CC(O)c2ccccc2)c(NC(=O)Nc2cccc(F)c2)c1C (stereo not drawn)	95.3%	96.6%	91.4%	107%	94.8	107	102%	94.5	106	90.1%	101%	99.9%	95.9%	91.3%	96.4%	98.3%	104%
COc1cc(OC)cc(-c2ccc(-c3ccc(C(=N)N)o3)o2)c1	-17.3% (active)	20.6%	64.3%	83.5%	85.5	88.2	25.7%	78	68.9	49.3%	85.8%	-27.5% (active)	2.04% (active)	8.92% (active)	-8.08% (active)	-36.8% (active)	17.6%

— PubChem BioAssay (NCI)
